Among the data in ChEMBL document CHEMBL1961873, “Compounds: GSK PKIS; Assays: Nanosyn kinase panel” (2012) are inhibition values, retold here.

Assay [1] concerns the target Mitogen-activated protein kinase 3 (Homo sapiens) (UniProt P27361). Particulars: at 1 µM.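 Also: values are mean percent inhibition of MAPK3.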
Assay [2] concerns the target SRSF protein kinase 3 (Homo sapiens) (UniProt Q9UPE1). Particulars: at 0.1 µM.
The target is the same in assay [3]. Particulars: at 1 µM.
Assay [4] deals with Mitogen-activated protein kinase 14 (Homo sapiens) (UniProt Q16539). Particulars: at 0.1 µM.
The target is the same in assay [5]. Particulars: at 1 µM.
Assay [6] has as its target Mitogen-activated protein kinase 11 (Homo sapiens) (UniProt Q15759). The conditions noted are these: at 0.1 µM.
Assay [7] has the same target. The conditions noted are these: at 1 µM.
Assay [8] concerns the target T1, Mitogen-activated protein kinase 13 (Homo sapiens) (UniProt O15264).
T1 sequence (whole entry): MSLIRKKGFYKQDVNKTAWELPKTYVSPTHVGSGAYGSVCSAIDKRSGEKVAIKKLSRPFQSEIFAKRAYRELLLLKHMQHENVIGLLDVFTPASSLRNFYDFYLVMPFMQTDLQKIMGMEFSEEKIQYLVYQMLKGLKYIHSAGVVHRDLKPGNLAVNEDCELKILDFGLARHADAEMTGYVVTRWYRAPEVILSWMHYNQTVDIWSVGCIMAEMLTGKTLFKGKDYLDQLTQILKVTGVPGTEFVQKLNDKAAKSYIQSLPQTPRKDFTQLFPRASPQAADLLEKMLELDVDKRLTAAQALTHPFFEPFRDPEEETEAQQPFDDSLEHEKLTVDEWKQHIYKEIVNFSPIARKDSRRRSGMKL
The conditions noted are these: at 0.1 µM.

Assay [9] concerns the target T1, Mitogen-activated protein kinase 13 (Homo sapiens). The conditions noted are these: at 1 µM.
For assay [10], the target named is T2, Mitogen-activated protein kinase 12 (Homo sapiens) (UniProt P53778).
T2 sequence (whole entry): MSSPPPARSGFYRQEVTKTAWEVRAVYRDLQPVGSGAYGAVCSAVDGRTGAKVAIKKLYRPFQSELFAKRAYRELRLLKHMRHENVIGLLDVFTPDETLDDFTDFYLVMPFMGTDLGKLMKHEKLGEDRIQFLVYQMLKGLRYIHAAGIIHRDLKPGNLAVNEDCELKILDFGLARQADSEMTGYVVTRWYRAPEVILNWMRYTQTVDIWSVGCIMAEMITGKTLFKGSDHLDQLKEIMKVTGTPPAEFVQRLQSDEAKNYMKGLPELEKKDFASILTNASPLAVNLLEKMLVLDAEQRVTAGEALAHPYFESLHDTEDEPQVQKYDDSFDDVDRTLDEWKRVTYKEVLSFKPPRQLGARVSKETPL
Particulars: at 0.1 µM.

The target of assay [11] is T2, Mitogen-activated protein kinase 12 (Homo sapiens). Particulars: at 1 µM.
The target of assay [12] is SRSF protein kinase 1 (Homo sapiens) (UniProt Q96SB4). The conditions noted are these: at 0.1 µM.
Assay [13] has the same target. The conditions noted are these: at 1 µM.
Assay [14] deals with Phosphatidylinositol 4,5-bisphosphate 3-kinase catalytic subunit alpha isoform (Homo sapiens) (UniProt P42336). The conditions noted are these: at 0.1 µM.
For assay [15] the target is unchanged. Particulars: at 1 µM.
The target in assay [16] is T3, Phosphatidylinositol 4,5-bisphosphate 3-kinase catalytic subunit delta isoform (Homo sapiens) (UniProt O00329).
T3 sequence (whole entry): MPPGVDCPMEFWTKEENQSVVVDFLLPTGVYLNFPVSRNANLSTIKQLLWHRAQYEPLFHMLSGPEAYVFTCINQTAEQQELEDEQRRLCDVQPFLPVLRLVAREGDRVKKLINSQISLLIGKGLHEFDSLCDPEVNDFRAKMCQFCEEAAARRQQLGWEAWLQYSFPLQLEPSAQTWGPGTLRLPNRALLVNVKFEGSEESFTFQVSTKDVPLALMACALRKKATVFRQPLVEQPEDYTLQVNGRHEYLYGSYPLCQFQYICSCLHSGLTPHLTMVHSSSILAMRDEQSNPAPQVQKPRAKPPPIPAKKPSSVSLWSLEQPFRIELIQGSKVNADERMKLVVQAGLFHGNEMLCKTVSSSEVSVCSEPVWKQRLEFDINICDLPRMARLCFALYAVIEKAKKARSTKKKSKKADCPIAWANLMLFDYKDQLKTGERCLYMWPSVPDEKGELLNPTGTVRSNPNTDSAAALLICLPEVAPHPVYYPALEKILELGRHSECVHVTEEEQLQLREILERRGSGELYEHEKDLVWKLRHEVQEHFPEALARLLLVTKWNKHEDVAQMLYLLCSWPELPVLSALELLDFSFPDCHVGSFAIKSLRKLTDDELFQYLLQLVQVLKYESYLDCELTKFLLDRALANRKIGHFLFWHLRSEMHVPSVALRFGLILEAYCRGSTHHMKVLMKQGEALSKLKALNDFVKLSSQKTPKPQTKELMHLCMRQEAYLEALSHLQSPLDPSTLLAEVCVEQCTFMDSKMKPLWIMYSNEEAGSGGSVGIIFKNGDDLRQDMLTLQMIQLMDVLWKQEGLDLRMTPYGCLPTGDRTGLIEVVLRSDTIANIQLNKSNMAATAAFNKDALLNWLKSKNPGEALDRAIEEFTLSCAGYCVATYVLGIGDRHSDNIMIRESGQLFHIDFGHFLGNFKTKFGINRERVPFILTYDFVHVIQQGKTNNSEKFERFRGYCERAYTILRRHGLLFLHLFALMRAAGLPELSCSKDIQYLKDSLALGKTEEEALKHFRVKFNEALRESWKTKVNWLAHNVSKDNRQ
The conditions noted are these: at 0.1 µM.

Assay [17] deals with T3, Phosphatidylinositol 4,5-bisphosphate 3-kinase catalytic subunit delta isoform (Homo sapiens). The conditions noted are these: at 1 µM.
The target of assay [18] is Phosphatidylinositol 4-kinase beta (Homo sapiens) (UniProt Q9UBF8). The conditions noted are these: at 0.1 µM.
The target is the same in assay [19]. Particulars: at 1 µM.
Assay [20] has as its target Sphingosine kinase 1 (Homo sapiens) (UniProt Q9NYA1). Particulars: at 0.1 µM.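 Also: mean percent inhibition of SPHK1 activity, measured within the GSK PKIS screening panel.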

Chain of Phosphatidylinositol 4,5-bisphosphate 3-kinase catalytic subunit alpha isoform (Homo sapiens) (P42336 whole entry, canonical isoform): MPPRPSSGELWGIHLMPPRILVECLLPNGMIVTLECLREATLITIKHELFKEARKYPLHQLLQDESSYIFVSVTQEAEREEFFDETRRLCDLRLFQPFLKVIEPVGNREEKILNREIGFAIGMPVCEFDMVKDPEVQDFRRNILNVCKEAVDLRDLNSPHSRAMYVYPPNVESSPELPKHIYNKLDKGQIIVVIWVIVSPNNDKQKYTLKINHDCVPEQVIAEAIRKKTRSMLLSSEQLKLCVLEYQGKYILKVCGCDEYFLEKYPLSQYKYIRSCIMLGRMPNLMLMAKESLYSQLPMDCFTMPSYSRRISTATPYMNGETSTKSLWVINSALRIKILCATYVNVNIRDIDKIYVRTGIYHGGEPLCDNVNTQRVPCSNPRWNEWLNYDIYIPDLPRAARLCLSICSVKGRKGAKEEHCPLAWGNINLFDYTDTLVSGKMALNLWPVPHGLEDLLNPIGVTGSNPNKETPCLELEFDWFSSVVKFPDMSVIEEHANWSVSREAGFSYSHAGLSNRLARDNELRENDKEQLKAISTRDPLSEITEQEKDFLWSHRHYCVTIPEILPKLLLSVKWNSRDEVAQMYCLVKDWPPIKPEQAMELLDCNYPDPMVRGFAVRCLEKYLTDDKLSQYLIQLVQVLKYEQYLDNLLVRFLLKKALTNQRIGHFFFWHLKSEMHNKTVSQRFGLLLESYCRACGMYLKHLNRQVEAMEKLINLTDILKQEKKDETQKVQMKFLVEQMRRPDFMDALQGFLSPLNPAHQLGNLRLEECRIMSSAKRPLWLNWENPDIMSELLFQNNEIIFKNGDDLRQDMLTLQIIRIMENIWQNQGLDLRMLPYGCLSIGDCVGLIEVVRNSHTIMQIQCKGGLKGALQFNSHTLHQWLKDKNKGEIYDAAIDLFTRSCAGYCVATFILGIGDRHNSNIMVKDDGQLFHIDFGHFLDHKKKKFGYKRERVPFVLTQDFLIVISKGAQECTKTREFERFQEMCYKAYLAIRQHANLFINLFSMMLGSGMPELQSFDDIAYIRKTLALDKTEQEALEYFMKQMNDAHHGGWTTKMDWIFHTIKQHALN
Chain of Mitogen-activated protein kinase 11 (Homo sapiens) (Q15759 whole entry): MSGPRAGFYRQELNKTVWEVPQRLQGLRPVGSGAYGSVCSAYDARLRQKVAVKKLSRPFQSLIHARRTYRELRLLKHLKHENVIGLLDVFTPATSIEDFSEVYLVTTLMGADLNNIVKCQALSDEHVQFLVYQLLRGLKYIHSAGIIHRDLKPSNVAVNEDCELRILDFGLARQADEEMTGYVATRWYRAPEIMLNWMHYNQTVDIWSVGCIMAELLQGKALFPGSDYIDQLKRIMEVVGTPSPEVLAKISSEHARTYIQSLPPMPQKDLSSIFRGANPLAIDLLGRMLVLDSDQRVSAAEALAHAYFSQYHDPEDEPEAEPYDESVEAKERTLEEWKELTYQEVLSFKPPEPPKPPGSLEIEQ
Chain of SRSF protein kinase 1 (Homo sapiens) (Q96SB4 whole entry): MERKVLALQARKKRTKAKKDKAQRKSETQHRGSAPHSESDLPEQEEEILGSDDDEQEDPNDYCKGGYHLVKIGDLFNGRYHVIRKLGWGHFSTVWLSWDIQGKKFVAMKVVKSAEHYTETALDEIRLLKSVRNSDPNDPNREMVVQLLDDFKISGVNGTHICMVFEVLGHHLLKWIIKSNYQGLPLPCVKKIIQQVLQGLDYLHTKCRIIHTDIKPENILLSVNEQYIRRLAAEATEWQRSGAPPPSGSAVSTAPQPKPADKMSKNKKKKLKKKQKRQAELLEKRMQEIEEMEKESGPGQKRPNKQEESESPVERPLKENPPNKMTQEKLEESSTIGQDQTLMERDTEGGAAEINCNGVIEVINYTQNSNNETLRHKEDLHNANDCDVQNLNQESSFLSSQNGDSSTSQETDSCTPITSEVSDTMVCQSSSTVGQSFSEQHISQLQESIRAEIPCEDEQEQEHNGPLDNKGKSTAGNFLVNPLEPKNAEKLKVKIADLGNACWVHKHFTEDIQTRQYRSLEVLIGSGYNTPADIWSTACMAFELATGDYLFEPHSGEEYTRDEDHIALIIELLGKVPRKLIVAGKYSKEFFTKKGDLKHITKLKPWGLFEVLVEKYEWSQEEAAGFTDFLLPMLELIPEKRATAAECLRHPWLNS
Chain of SRSF protein kinase 3 (Homo sapiens) (Q9UPE1 whole entry): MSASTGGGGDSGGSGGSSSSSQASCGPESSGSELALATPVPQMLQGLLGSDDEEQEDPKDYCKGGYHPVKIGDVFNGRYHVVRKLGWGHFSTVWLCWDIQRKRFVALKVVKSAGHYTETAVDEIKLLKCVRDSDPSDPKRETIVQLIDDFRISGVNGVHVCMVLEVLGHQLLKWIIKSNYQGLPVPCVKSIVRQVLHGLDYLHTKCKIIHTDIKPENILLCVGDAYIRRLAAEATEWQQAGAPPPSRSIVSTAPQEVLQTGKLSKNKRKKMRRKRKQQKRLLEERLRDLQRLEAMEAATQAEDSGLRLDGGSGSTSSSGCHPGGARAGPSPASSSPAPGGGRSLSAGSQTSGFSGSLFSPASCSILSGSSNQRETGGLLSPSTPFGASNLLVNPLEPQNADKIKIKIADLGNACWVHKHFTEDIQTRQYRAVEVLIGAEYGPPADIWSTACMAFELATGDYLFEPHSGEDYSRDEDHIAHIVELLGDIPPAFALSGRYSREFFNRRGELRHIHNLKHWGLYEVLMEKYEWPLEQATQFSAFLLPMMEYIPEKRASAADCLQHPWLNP
Chain of Sphingosine kinase 1 (Homo sapiens) (Q9NYA1 whole entry): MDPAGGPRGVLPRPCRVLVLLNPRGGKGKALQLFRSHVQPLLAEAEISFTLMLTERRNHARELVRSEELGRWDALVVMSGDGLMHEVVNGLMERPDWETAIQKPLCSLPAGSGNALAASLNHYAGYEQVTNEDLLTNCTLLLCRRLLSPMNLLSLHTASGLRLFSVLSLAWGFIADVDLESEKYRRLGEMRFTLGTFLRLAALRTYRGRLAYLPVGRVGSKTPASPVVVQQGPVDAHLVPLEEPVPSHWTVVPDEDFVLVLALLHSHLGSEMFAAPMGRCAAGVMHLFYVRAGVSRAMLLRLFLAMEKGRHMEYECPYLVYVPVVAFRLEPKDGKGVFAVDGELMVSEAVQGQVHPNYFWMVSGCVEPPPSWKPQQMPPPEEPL
Chain of Phosphatidylinositol 4-kinase beta (Homo sapiens) (Q9UBF8 2-816 limits assumed): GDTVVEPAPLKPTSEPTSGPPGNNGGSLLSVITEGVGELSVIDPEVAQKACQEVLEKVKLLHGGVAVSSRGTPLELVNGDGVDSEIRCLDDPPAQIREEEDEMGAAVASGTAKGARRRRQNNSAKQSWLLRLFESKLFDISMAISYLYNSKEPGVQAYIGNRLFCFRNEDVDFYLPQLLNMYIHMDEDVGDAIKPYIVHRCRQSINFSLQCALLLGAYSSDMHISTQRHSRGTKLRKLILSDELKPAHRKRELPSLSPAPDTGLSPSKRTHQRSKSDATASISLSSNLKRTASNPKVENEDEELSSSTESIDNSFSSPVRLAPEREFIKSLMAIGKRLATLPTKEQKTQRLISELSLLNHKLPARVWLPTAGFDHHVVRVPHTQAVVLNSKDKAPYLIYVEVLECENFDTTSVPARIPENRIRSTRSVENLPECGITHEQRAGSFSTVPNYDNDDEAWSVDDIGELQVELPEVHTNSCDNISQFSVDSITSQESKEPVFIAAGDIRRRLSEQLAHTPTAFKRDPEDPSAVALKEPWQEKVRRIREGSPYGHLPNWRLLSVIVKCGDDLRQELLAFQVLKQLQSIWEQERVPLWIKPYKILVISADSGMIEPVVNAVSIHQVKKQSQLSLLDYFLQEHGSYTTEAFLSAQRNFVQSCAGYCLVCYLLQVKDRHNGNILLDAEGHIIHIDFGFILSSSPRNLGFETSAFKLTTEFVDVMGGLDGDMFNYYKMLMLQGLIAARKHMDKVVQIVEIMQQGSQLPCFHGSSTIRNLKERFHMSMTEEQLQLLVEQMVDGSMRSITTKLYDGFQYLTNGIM
Chain of Mitogen-activated protein kinase 3 (Homo sapiens) (P27361 whole entry): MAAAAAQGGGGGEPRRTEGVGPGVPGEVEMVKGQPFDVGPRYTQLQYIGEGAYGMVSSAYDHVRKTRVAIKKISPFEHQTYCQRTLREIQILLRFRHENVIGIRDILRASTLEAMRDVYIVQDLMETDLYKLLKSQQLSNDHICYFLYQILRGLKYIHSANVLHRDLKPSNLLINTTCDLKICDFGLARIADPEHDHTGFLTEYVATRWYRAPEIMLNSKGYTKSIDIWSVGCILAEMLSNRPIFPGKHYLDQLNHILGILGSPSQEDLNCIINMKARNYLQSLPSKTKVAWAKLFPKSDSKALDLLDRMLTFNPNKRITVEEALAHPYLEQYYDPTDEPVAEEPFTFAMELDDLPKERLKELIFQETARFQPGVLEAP
Chain of Mitogen-activated protein kinase 14 (Homo sapiens) (Q16539 whole entry): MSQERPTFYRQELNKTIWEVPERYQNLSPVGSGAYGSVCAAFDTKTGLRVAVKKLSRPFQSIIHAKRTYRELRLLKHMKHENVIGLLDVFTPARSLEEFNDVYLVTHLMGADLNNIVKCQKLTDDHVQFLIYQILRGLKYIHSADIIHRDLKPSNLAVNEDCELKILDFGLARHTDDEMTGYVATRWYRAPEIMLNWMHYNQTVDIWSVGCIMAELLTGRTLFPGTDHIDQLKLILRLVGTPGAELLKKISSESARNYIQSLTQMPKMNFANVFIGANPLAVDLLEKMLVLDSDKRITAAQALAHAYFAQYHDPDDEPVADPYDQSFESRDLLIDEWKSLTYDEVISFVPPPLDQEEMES

`CC1=C(C(=O)Nc2ccc3[nH]ncc3c2)C(c2ccc3ccccc3c2)CC(=O)N1` (stereo not given): the inhibition (as a rule, the change of the read-out against control, counted positive when it falls) in assay [1] was 22.4%; in assay [2], 0.02%; in assay [3], -0.13%; in assay [4] it was 3.64%; in assay [5] it was 5.06%; in [6], -1.05%. The inhibition was 2.44% in assay [7]; 3.08% in assay [8]; 2.24% in assay [9]; -0.44% in [10]; 1.97% in [11]; -1.36% in assay [12]. Further, the inhibition in assay [13] is 0.02%; in assay [14], 5.28%; in assay [15], 5.6%; in assay [16], 4.38%; in assay [17], 4.97%; in assay [18], -1.78%. Besides, the inhibition in [19] is 0.34%; in assay [20] it was 1.83%.
Regarding `Nc1nc(-c2ccccn2)c(-c2ccc3ncccc3n2)s1`, the inhibition was 1.04% in assay [1]; 0.57% in [2]; 0.83% in assay [3]; -0.64% in [4]; 6.59% in [5]; 1.28% in [6]. The inhibition in assay [7] was 3.29%; in assay [8], 2.8%; in [9], 5.95%; in assay [10], -0.21%; in [11], 1.76%; in assay [12], -1.15%. Besides, the inhibition is -0.55% in assay [13]; 4.05% in [14]; 5.74% in assay [15]; 2.87% in assay [16]; 3.05% in assay [17]; 4.8% in assay [18]. The figures for the inhibition in [19] and in assay [20] were 0.96% and -1.16%, respectively.
For the molecule `COc1cc2ncn(-c3cc(O[C@@H](C)c4ccccc4Cl)c(C(N)=O)s3)c2cc1OC`, the inhibition was 3.07% in assay [1]; -3.53% in assay [2]; -0.07% in assay [3]; 6.72% in assay [4]; 7.39% in assay [5]; 3.1% in assay [6]. Moreover, the inhibition is 2.35% in assay [7]; 4.76% in assay [8]; 3.82% in assay [9]; 3.18% in [10]; 3.72% in [11]; -2.61% in assay [12]. For the same molecule, the inhibition is -2.08% in assay [13]; 4.55% in assay [14]; 11.5% in [15]; 2.44% in [16]; 10.6% in [17]; 3.29% in [18]. Also, the inhibition in assay [19] was -6.07%; in assay [20] it was 1.31%.
With `Cn1cc(C=C2C(=O)Nc3cccnc32)c2ccccc21`, the inhibition in assay [1] was 2.73%; in assay [2] it was -0.25%; in assay [3], -0.47%; in [4] it was 3.62%; in assay [5], 7.85%; in assay [6], 3.65%. Besides, the inhibition in [7] was 5.58%; in [8], -0.63%; in [9] it was 2.23%; in assay [10] it was 2.25%; in assay [11], 2.65%; in assay [12] it was -3.21%. Further, the inhibition in assay [13] was -4.48%; in assay [14], 2.82%; in assay [15], 7.17%; in assay [16], 1.38%; in [17], 3.54%; in assay [18] it was 0.42%. The inhibition in assay [19] was 4.05%; in [20], -3.04%.
As to `NC(=O)c1ccc(-c2nc(-c3ccccn3)c(-c3ccc4c(c3)OCO4)[nH]2)cc1`, the inhibition in [1] is 1.38%; in assay [2], -1.12%; in assay [3], 0.34%; in assay [4], 7.26%; in [5], 15.5%; in assay [6], 5.42%. Further, the inhibition in [7] is 10.6%; in [8], 1.16%; in assay [9], 2.44%; in [10], 0.17%; in [11], 1.74%; in assay [12], -2.38%. Besides, the inhibition was -2.03% in [13]; 1.4% in [14]; -0.55% in assay [15]; 0.37% in [16]; 2.45% in assay [17]; -5.45% in assay [18]. Moreover, the results for the inhibition in assay [19] and in assay [20] were -2.85% and 3.02%, respectively.
